Mtb betalactam – beta-lactam sensitization of Mtb H37Rv, H37Rv; M. tuberculosis H37Rv growth with meropenem, percent inhibition; inhibition, % at 25 µM; 330,000 tested, 0.27% active; AID 434955, 2010; call rule not given here;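 further: growth measured after seven days incubation then overnight dye step; 0% = bacteria only wells and 100% = bacteria with antibiotic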
Rv3671c inh – Rv3671c serine protease inhibitors, primary screen, biochemical, fluorescence polarization, M. tuberculosis H37Rv. P9WHR9. inhibition, % at 5.96 µM. 320,000 tested, 0.048% active; in the data active means inhibition above about 38%;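 further: extracellular domain of Rv3671c used as enzyme; 0% = enzyme with DMSO and 100% = no enzyme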
GDH-TPI inh – GDH-TPI coupling enzyme inhibitors, primary screen, artefact control for M. tuberculosis FBA inhibitor project, biochemical, absorbance, full deck; GDH-TPI coupled enzyme counterscreen, NADH absorbance; 360,000 tested, 1.2% active; inhibition, % at 4.8 µM; in the data active means inhibition above about 30%;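 further: 0% = DMSO wells and 100% = wells lacking the enzyme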
UGM FP inh – M. tuberculosis UGM enzyme inhibitors, primary screen, biochemical, fluorescence polarization, single point. purified UGM, fluorescence polarization probe displacement. inhibition, % at 10 µM. 320,000 tested, 0.06% active. UDP-galactopyranose mutase (Mycobacterium tuberculosis (strain ATCC 25618 / H37Rv)), …. AID 504406, 2011; in the data active means inhibition above about 10%, passing the limit was not always enough
Target sequence (P9WIQ1 whole entry, looked up): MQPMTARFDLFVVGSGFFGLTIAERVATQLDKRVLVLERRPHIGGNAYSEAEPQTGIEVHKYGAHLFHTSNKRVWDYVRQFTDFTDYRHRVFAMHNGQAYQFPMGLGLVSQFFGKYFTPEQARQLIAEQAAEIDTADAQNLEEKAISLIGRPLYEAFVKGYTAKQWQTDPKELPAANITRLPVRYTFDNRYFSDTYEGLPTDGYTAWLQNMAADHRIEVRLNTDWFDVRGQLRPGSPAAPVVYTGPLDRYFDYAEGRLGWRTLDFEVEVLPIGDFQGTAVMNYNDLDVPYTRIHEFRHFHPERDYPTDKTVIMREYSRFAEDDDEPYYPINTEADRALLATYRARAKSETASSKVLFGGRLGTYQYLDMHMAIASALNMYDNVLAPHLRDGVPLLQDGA
FBA Mtb inh – Mtb FBA enzyme inhibitors, primary screen, biochemical, fluorescence, strain H37Rv; AID 588726, 2011; 360,000 tested, 2.3% active; Fructose-bisphosphate aldolase (Mycobacterium tuberculosis (strain ATCC 25618 / H37Rv)), …; inhibition, % at 1 µM; purified M. tuberculosis FBA, fluorescence read-out; in the data active means inhibition above about 27%;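 further: 0% = vehicle and 100% = reference inhibitor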
RecA splice inh – Mtb RecA intein splicing inhibitors, primary screen, biochemical, fluorescence, HTS. AID 2221, 2009. Protein RecA (Mycobacterium tuberculosis (strain ATCC 25618 / H37Rv)), P9WHJ3. cell-free RecA intein splicing. 290,000 tested, 0.75% active. inhibition, % (test concentration not listed); in the data active means inhibition above about 30%;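 further: 0% = vehicle wells and 100% = reference inhibitor control wells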
The depositor's hits bear a star; u = inconclusive; x = no result shown; + = active, no number. Most compounds without a hit are left out; they make up all but 4% or so of the library.

SMILES	Mtb betalactam	Rv3671c inh	GDH-TPI inh	UGM FP inh	FBA Mtb inh	RecA splice inh
CC(C)N1CCCC(C)(C(=O)Nc2nc3ccccc3n2C)C1 (stereo not given)	x	x	6	x	-3	x
Cc1cccc(NC(=S)N/N=C/c2c[nH]c3ccccc23)c1	42	13	36*	-1	2	11
CC(C)(C)c1ccc(/C=N/Nc2ccc(C(=O)O)cc2)cc1	5	-1	42*	1	-3	9
COCCN1C=C(C(=O)OC)C(c2ccccc2C(F)(F)F)C(C(=O)OC)=C1	u	5	9	1	155*	-95
COc1ccccc1C(=O)NC1CCN(C(=S)NCCc2ccccc2)CC1	-10	6	1	-2	2	1
Cc1ccc(C(=O)O/N=C(\N)c2ccccn2)cc1	7	-10	-5	0	2	-3
O=S(=O)(c1ccc(-c2cn3ccccc3n2)cc1)N1CCOCC1	u	-3	-6	-2	+	2
CC(C)N(C(=O)c1nn(C)c2c1CSc1ccccc1-2)C1CCCCC1	2	6	1	1	4	-1
CC(OC(=O)c1ccc(S(=O)(=O)NCc2ccco2)cc1)C(=O)Nc1ccc(Cl)cn1 (stereo not given)	10	-5	-2	-2	-1	2
CCOc1ccc(S(=O)(=O)NNS(=O)(=O)c2ccc(C)cc2C)cc1	0	-3	6	0	-4	-2
CCOC(=O)Cc1nnc(Nc2cc(C)ccc2C)c2ccccc12	4	1	-4	2	0	-1
COc1ccc(OC)c(/C=C2\Oc3cc(OCC(=O)N4CC(O)C[C@H]4C(=O)O)ccc3C2=O)c1 (stereo not given in full)	-8	-4	40*	-2	-6	-5
COc1ccc(C2=NOC(Cn3nc(C(=O)NCc4cccc(C(F)(F)F)c4)cc3-c3ccccc3)C2)cc1 (stereo not given)	-7	-31	17	-1	10	-2
CCOC(=O)CNC(=O)c1ccccc1Br	2	6	3	0	+	0
O=C(O)CN1C(=O)/C(=C/c2ccccc2Cl)Oc2ccccc21	-7	-6	17	3	130*	-2
COc1ccc(C2=NCCn3cccc32)c(OC)c1	6	-6	49*	1	-1	0
Cc1ccc(S(=O)(=O)c2nnn3c2nc(NCCCN2CCCC2=O)c2ccccc23)cc1C	5	-7	3	0	31*	1
N#Cc1c(NC(=O)CSc2nnc(-c3ccccc3)o2)sc2c1CCCC2	22	-7	31*	-1	1	0
CCc1ccc(/C=C2\Oc3cc(OS(C)(=O)=O)ccc3C2=O)cc1	9	-8	5	-2	4	1
COc1ccc(C#Cc2cccc(-c3nc(C(=O)NCc4ccc(Oc5ccccc5)cc4)cc4c3[C@@H](CCO)N(S(=O)C(C)(C)C)C4)c2)cc1OC (stereo not given in full)	x	x	x	x	0	x
CCOc1cccc2sc(=NC(=O)c3ccco3)n(CC(=O)OC)c12	2	-13	81*	1	9	0
CC(C)COc1cccc(C(=O)Nc2ccc(S(=O)(=O)N3CCOCC3)cc2)c1	10	-30	1	0	0	5
Cc1ccc(Cn2c(=N)c(C(=O)NCC3CCCO3)cc3c(=O)n4cccc(C)c4nc32)cc1 (stereo not given)	1	-4	3	0	+	-2
COc1ccc(N(CC(=O)N/N=C/c2ccc(-c3ccc([N+](=O)[O-])cc3)o2)S(=O)(=O)c2ccc(C)cc2)cc1	91	1	-3	14*	1	-11
CCn1c(NC(C)=O)nc2ccccc21	72	9	3	-3	-3	-2
COc1ccc(-c2ccc(C(=O)NCCc3ccccc3)c3occc23)c(C)c1	x	x	11	x	17	x
Cc1ccc(F)c(S(=O)(=O)NC(=O)C2(C)CCN2C(=O)Cc2cccc3ccccc23)c1 (stereo not given)	x	x	3	x	0	x
C=C1C(O)[C@@H]2O[C@]3(CC[C@H](/C=C/C(C)[C@@H]4CC(C)=CC5(O[C@H](C[C@@](C)(O)CO)CCC5O)O4)O3)CC[C@H]2O[C@@H]1C(O)CC(C)[C@H]1OC2(CCCCO2)CCC1C (stereo not given in full)	5	3	x	-6	x	x
COC(=O)c1sc(-c2ccc(Cl)cc2)cc1NC(=O)COCC(=O)O	x	-13	35*	-1	14	1
COc1ccc(-c2cc(C(F)(F)F)nc(SCC(=O)NCc3ccco3)n2)cc1OC	-8	5	31*	-3	5	-5
